Growth data for 13 molecules are collected here from PubChem BioAssay (NCI).

This is part of a sample that, as a whole, favours compounds with a hit. Of some 83,000 tested, about 20% had one in any assay.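 Negative percent growth values reflect cell death: -40 means 40% of the cells present at the start died, and -100 means all died.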 Values without a mark were called inactive. The source made the active and inactive calls. How the source made its calls: active means growth percent below 10; inactive means the rest.

Test systems include HCT-15 colon; HT29 colon; SNB-75 CNS; SNB-19 CNS; U251 CNS; PC-3 prostate; SK-MEL-5 melanoma; UACC-62 melanoma; LOX IMVI melanoma; SK-MEL-28 melanoma.
Experiment in all cases: NCI-60 one-dose screen, 48 h (100 = growth as untreated, 0 = no growth, -100 = all killed)
Holding throughout (details): 10 µM unless noted

Turning to `C=C1C(=O)O[C@H]2[C@H]1CC/C(COC(=O)c1ccc(Cl)nc1)=C\CC[C@@]1(C)O[C@@H]21`, the growth with HCT-15 colon was -14.6% (active); with HT29 colon, -6.31% (active); with SNB-75 CNS, 74.9%; with SNB-19 CNS, 56%; in the assay on U251 CNS it was 44.1%; with PC-3 prostate it was 53.2%. The growth in the assay with SK-MEL-5 melanoma was 44.8%; in the assay on UACC-62 melanoma, -25.6% (active); in the assay with LOX IMVI melanoma, -79.3% (active); with SK-MEL-28 melanoma, 1.37% (active).
For the molecule `Nc1n[nH]c2cccc(C#Cc3cccc(NC(=O)c4cccc(C(F)(F)F)c4)c3)c12`, the growth in the assay on HCT-15 colon is 30.2%; with HT29 colon, 13.3%; in the assay with SNB-75 CNS, 30.5%; with SNB-19 CNS it was 80.1%; with U251 CNS, 49.4%; in the assay with PC-3 prostate it was 39.9%. For the same molecule, the growth in the assay with SK-MEL-5 melanoma was 43.9%; with UACC-62 melanoma it was 26.1%; in the assay on LOX IMVI melanoma, 2.44% (active); with SK-MEL-28 melanoma, 23.9%.
For the molecule `CCCCCCCC(=O)SCC/C=C/[C@@H]1CC(=O)NCc2nc(cs2)C2=N[C@@](C)(CS2)C(=O)N[C@@H](C(C)C)C(=O)N1`, the growth in the assay with HCT-15 colon is 61%; in the assay with HT29 colon, -22.4% (active); with SNB-75 CNS, 35.8%; in the assay on SNB-19 CNS, 20.8%; in the assay with U251 CNS, -33.5% (active); in the assay on PC-3 prostate it was 19.6%. In addition, the growth with SK-MEL-5 melanoma is -21.3% (active); in the assay with UACC-62 melanoma it was -25% (active); with LOX IMVI melanoma it was -91.8% (active); with SK-MEL-28 melanoma, 25.3%.
Consider `O=C(C[n+]1ccccc1Cl)c1ccc2c(c1)CCCC2`, for which the growth with HCT-15 colon is 102%; in the assay with HT29 colon, 79.7%; in the assay on SNB-75 CNS it was 88.4%; in the assay with SNB-19 CNS it was 108%; in the assay on U251 CNS, 97.7%; with PC-3 prostate, 87.3%. The growth was 98.4% with SK-MEL-5 melanoma, 106% in the assay with UACC-62 melanoma, 101% in the assay on LOX IMVI melanoma and 105% with SK-MEL-28 melanoma.
Turning to `O=C(O)c1ccc2nc(-c3ccc(OCCCCCOc4ccc(-c5nc6ccc(C(=O)O)cc6[nH]5)cc4)cc3)[nH]c2c1`, the growth was 74.3% in the assay on HCT-15 colon; 51.4% in the assay with HT29 colon; 96% in the assay on SNB-75 CNS; 59.6% with SNB-19 CNS; 96.4% in the assay on U251 CNS; 90% in the assay on PC-3 prostate. For the same molecule, the growth in the assay with SK-MEL-5 melanoma was 3.26% (active); with UACC-62 melanoma, 53%; with LOX IMVI melanoma, 82%; with SK-MEL-28 melanoma it was 46.9%.
Take `COc1ccc(Cl)cc1NC(=O)c1cc2c([nH]1)-c1nc(NC(=O)C(C)C)sc1CC2`: the growth is 95.4% in the assay with HCT-15 colon; 87% with HT29 colon; 92.2% in the assay with SNB-75 CNS; 110% in the assay on SNB-19 CNS; 96.5% in the assay on U251 CNS; 87.6% in the assay on PC-3 prostate. The growth with SK-MEL-5 melanoma is 77.6%; in the assay on UACC-62 melanoma, 91.7%; with LOX IMVI melanoma it was 95%; in the assay with SK-MEL-28 melanoma it was 112%.
Regarding `COc1ccc(-c2nn(-c3ccc(NC(=O)c4ccc(Cl)c(C(F)(F)F)c4)cc3)cc2-c2ccncc2)cc1Cl`, the growth was -26% (active) in the assay on HCT-15 colon; -39.5% (active) in the assay on HT29 colon; 31.1% in the assay with SNB-75 CNS; 42.7% with SNB-19 CNS; 13.5% in the assay with U251 CNS; 23.2% in the assay with PC-3 prostate. For the same molecule, the growth was -69.3% (active) with SK-MEL-5 melanoma, -14.6% (active) with UACC-62 melanoma, -63.9% (active) in the assay with LOX IMVI melanoma and 50.2% in the assay with SK-MEL-28 melanoma.
`CS(=O)(=O)Nc1cccc(-c2ccc3ncnc(Nc4ccc(F)c(Cl)c4)c3c2)c1`: the growth was 1% (active) in the assay on HCT-15 colon; 1.71% (active) with HT29 colon; 32.8% in the assay with SNB-75 CNS; 47.4% with SNB-19 CNS; 18.2% with U251 CNS; 12.3% in the assay with PC-3 prostate. Besides, the growth in the assay on SK-MEL-5 melanoma is 21.4%; with UACC-62 melanoma, 28.2%; in the assay on LOX IMVI melanoma, -35.4% (active); in the assay on SK-MEL-28 melanoma, 44.9%.
Take `COc1cc(NC(C)CCCN2C(=O)c3ccccc3C2=O)c2ncccc2c1OC` (stereo not given): the growth is 94.1% with HCT-15 colon; 101% in the assay with HT29 colon; 84.8% with SNB-75 CNS; 94.1% with SNB-19 CNS; 107% with U251 CNS; 71.3% in the assay with PC-3 prostate. For the same molecule, the growth in the assay with SK-MEL-5 melanoma is 84.3%; with UACC-62 melanoma it was 90.1%; in the assay on LOX IMVI melanoma, 79.2%; with SK-MEL-28 melanoma it was 105%.
As to `O=C(/C=C/c1ccccc1)Oc1ccc(/C=C/c2cc(OC(=O)/C=C/c3ccccc3)cc(OC(=O)/C=C/c3ccccc3)c2)cc1`, the growth with HCT-15 colon is 103%; in the assay with HT29 colon, 90.1%; with SNB-75 CNS, 80.5%; in the assay on SNB-19 CNS, 96.2%; in the assay with U251 CNS it was 94.9%; with PC-3 prostate, 87.5%. Further, the growth in the assay with SK-MEL-5 melanoma was 107%; in the assay with UACC-62 melanoma it was 103%; in the assay with LOX IMVI melanoma, 98.4%; in the assay with SK-MEL-28 melanoma it was 107%.
In the case of `O=C(Nc1ccc(-n2ccc3c(NC(=O)c4ccccc4)nccc32)cc1)c1ccc(Cl)c(C(F)(F)F)c1`, the growth with HCT-15 colon is -32.9% (active); in the assay on HT29 colon, -3.9% (active); in the assay with SNB-75 CNS, 60.3%; with SNB-19 CNS, 44.6%; in the assay on U251 CNS, -51.6% (active); in the assay with PC-3 prostate it was 42%. Moreover, the growth in the assay on SK-MEL-5 melanoma was 27.1%; in the assay with UACC-62 melanoma, 40.6%; in the assay on LOX IMVI melanoma it was -28.8% (active); with SK-MEL-28 melanoma, 54.6%.
Take `O=C(Nc1cccc(-n2ccc3c(NC(=O)c4ccccc4)ncnc32)c1)Nc1ccc(Cl)c(C(F)(F)F)c1`: the growth is 34.1% in the assay with HCT-15 colon; 26.6% in the assay with HT29 colon; 44.4% in the assay with SNB-75 CNS; 46.5% in the assay with SNB-19 CNS; 31.7% in the assay with U251 CNS; 22.7% with PC-3 prostate. In addition, the growth was 19% with SK-MEL-5 melanoma, 39.5% in the assay on UACC-62 melanoma, 24.7% with LOX IMVI melanoma and 49.4% in the assay with SK-MEL-28 melanoma.
As for `CC(C)(C)NC(C1=CC(C)(C)c2ccccc2C1=O)c1ccccc1` (stereo not given), the growth in the assay on HCT-15 colon was -58.7% (active); in the assay on HT29 colon it was -60.2% (active); with SNB-75 CNS it was 16.3%; with SNB-19 CNS it was 25%; with U251 CNS, -67.7% (active); with PC-3 prostate, -79% (active). The growth in the assay with SK-MEL-5 melanoma was 3.82% (active); with UACC-62 melanoma it was -23.5% (active); in the assay with LOX IMVI melanoma, -66% (active); with SK-MEL-28 melanoma, -10.5% (active).
